In all, about 33,000 sequences were measured (“E-score (-0.5 to 0.5)”: median about -0.054, highest 2% from about 0.39 on). The sample as a whole holds a higher share of the highest values than the screen did.
What follows are sequences tested against Ylr278c (UniProt Q05854) (assay: PBM E-score (8-mer binding enrichment) (E-score (-0.5 to 0.5)); higher = stronger / more preferred TF binding). Conditions: protein concentration: 200 nM; construct: GST-DNA-binding domain.
In short: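 Yeast transcription factors carrying a GST tag, as full-length proteins or DNA-binding domains, were produced by PURExpress in vitro transcription/translation. About 100-200 nM protein was applied to universal all-10-mer Agilent arrays, double-stranded by primer extension on fresh or once-stripped slides. Bound protein was detected with fluorescent anti-GST, and scans were normalised with masliner. The Universal PBM Analysis Suite gave each ungapped eight-base word, pooled with its reverse complement, an E-score, a modified Wilcoxon-Mann-Whitney statistic.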

UniProt Q05854, sequence (Q05854 whole entry, the tested form may be a part): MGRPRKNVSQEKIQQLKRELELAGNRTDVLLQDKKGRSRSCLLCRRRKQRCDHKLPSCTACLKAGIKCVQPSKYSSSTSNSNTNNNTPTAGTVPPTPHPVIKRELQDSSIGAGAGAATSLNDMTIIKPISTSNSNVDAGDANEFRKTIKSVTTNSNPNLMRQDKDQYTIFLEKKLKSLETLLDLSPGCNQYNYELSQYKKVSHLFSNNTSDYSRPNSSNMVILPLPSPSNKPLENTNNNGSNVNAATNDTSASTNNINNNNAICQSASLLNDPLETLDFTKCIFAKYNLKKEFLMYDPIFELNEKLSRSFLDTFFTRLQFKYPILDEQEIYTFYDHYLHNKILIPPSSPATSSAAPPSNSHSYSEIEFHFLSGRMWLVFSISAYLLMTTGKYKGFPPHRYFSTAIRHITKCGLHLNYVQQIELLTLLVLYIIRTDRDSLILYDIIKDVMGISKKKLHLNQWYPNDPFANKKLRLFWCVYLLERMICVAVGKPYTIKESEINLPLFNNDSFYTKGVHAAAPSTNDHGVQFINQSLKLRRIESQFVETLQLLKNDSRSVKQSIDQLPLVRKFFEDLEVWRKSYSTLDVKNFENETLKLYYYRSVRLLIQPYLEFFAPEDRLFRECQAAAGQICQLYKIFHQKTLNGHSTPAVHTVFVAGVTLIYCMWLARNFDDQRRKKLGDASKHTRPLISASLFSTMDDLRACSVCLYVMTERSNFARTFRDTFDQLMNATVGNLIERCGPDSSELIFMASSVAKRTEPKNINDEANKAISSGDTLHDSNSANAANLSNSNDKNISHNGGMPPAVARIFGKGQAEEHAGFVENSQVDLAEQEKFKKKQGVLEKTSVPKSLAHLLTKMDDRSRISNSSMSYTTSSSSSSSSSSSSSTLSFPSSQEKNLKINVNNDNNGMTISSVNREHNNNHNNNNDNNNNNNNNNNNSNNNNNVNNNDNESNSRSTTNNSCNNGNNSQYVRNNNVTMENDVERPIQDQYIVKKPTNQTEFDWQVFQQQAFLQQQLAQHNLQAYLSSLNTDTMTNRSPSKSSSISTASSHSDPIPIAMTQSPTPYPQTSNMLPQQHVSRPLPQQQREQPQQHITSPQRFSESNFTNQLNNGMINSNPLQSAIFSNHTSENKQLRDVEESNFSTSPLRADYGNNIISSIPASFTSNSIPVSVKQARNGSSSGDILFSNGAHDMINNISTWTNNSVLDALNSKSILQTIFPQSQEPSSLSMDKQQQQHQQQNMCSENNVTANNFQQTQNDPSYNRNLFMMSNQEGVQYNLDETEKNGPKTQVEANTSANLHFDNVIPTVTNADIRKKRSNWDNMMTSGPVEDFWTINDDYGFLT

Sequence	PBM E-score
CTTTCATC	-0.135
CTCTCGGA	0.405
GCCGGAGC	0.452
AGGAGCAG	-0.00465
AAGGGTCC	0.216
AAGATGGT	-0.0478
AGGAGATC	0.0493
ATGTCCGA	0.455
ATCTTGAC	-0.292
ACGATGCA	-0.0494
CGTCGCAG	-0.192
GCCACCAA	-0.0527
CGAGGGCC	0.0992
ATTTTGGA	0.168
AATCCCGG	0.439
GTGTCGTA	-0.209
CGGCCGTA	0.225
ATTATCCA	-0.155
AAAGCGAC	0.031
GTCCGCAC	0.308
GGCCGATA	0.3
GGTTTCAC	0.0826
ATCAGGAT	-0.018
AGGAGTGA	-0.0619
ACTTCCGG	0.435
AACTCCCT	-0.072

Sequence	PBM E-score
AAGATCTT	0.0756
AATGAACA	-0.117
AGGAGACG	-0.12
GGGCATTA	-0.0729
AGGGCCCA	0.00775
ACCGGTAT	0.277
CACCGCCC	0.218
TAGCTTAA	-0.198
ACGGACAC	0.194
TAAGAGTA	-0.0846
ATTCCTGG	-0.0751
ATCGCTTG	-0.321
CTTCGGAC	0.399
CGATCGGA	0.44
AACCCCGT	0.381
AAGTCCTC	0.122
CCGGACAC	0.371
TAATCGTA	-0.186
GCGGTGAC	0.0764
CTCCCGGA	0.398
ACTCCTTA	-0.0802
ACCTAACC	0.0688
AAGTCGCT	-0.163
GTGTCGGA	0.417
GATAGTGA	-0.0321
ACTGGAGC	-0.117

Sequence	PBM E-score
CTCGATGA	-0.12
CCTCCGAC	0.405
CATCCGAC	0.289
AGGACTTA	-0.0757
AGTCGGGG	0.282
GGATTTTA	0.283
AGGAGACA	-0.0751
CCGGAGGC	0.433
ACCCGGTC	0.202
ACCTCCTA	-0.101
CATCCCGA	0.262
CGGCCGGC	0.409
CCCAATAA	-0.0977
GCTCCGGA	0.464
GGCGGAAA	0.328
CATCCCAC	-0.135
TACGGAAA	0.3
TTAAAAAA	-0.12
AATGCCGC	0.352
ACTCGGAG	0.428
CATCAAGC	-0.0328
GAAGCGGC	0.125
GCGCGGAC	0.294
GCTAAGAC	-0.0188
GTACGGAA	0.31
GACTCGGC	0.134

Sequence	PBM E-score
CCTCCGAG	0.426
TATATCCA	-0.171
CCGGGAGC	0.228
ACGGAGCG	0.396
CTCCGCCA	0.391
GTACTGCA	-0.0765
CGGAGCAA	0.456
GGACCGCA	0.238
ATCACGGA	0.365
CCGGAAAG	0.319
CGGGAGCC	0.0673
CGTGAGTC	-0.141
CAACTCCC	0.154
AATATCCA	0.0239
ATGCTGTA	-0.185
CGACCTAG	0.02
CGGGAGGA	0.25
GCGCAGTA	0.0804
AACTTCCA	0.0686
CACTCCCA	-0.106
TCAGGAGA	-0.0923
GGGGAGTA	0.0376
ACCTCCGA	0.454
